Results published in PubChem BioAssay AID1508600 (Functional Genomics Laboratory (NCATS/FGL), 2020).
The campaign covered roughly 53,000 sequences. About 3,700 (7%) were called active.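 How the source made its calls: active means gene knockdowns whose robust z-score for IL-1 alpha signal is at least 2 or at most -2, so actives lie on both sides; inactive means the rest.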 The full list was thinned out, with actives kept by preference.

Test: Components of the Cytosolic LPS Sensing Pathway: Gene Identification via Genome-wide siRNA Screen;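 further: robust z of the log signal after scaling to non-targeting control siRNA wells of the plate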
Conditions: RAW264.7 macrophages, IL-1a HTRF, actives lie on both sides, screened at 100 nM (by protocol), cells primed 5 h with Pam3CSK4 first
In short: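 Mouse macrophage line RAW264.7 is transfected with siRNA (100 nM final), grown 48h, primed with TLR ligand Pam3CSK4 5 h and given intracellular LipidA 24 h. IL-1a in supernatant is read by HTRF and viability by luminescence.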

z-score, inactive:
GGAAAAUGUUUUACCAAUGTT against Rspry1 -0.102
GACGCAAGCAGCAUUUUAUTT against R3hdm4 -0.207
GGUGGAAAAUGGUUGGUUUTT against Mfap3 -0.493
GGCUCUUAGAAAAAUGUUATT against Olfr1156 -0.816
GGUUAUCCAGAGAGUGCAUTT against Arl4d 1.01
GGCACAAAGCAAGAUUACCTT against Cebpz 0.422
GGAGAACAUGGAGACUAUUTT against Ramp1 -0.756
CCUUCUCAUAGUGAAAGUATT against Zkscan5 1.05
CGUCUGUUUACCUCAUGAATT against Arid3a -0.769
GCAGUCUCCAAUUGAGAUUTT against Car13 -0.0313
GGAGGUAGGAAUAUGACUUTT against Klrb1c 0.0825
CGUAGAAGAGUACAUGAUUTT against Pdcd10 -0.526
GCCAUCAACAGCAUUUACATT against Glt8d2 -0.455
GGACUCUGAUCUGGAGUAGTT against Slc51a -0.397
GGAAAGAAAAAUCAGAGAATT against Adprhl1 -0.866
CCAGACGAGGAGAACAUCATT against Samd4b -0.111
GCUAGGUGCUGCUACGAAATT against Tex13c3 -0.0824
GCUACGCUUCCUUAUUUGCTT against Tubgcp3 0.525
GGAAGCAGCAAAGAAGUUGTT against Olfr1109 0.918
GGAAUUUGCUGCCCUCCUATT against Smad3 -0.206
GGCCAUCAUUGUCACCGUGTT against Adra2a 0.955
GCUUUGAGAGGUGUUGAUATT against Gm6116 -0.864
GGUGAAUCUAUUUACCUGCTT against Fam71d 0.317
GGGUGACCUUUCCAGAUGATT against Cldn13 -0.846
GGAAGAGGUUCAGAACAGATT against Spaca1 1.19
CGUAGAGCUCAGAGAAUUCTT against Dhx58 0.614
GGCCAUCUCUUCUACUGUATT against Glt28d2 0.0935
GGAGAUACAUUGGUAGGUATT against Idua -0.469
GGAAGUUGUUGGGAACUUCTT against Afmid -0.401
GGACAGCAGUUUUUACUAGTT against Mllt10 0.907
GGGCAGAACUGCAUGAGAATT against Acp1 -0.176
GGAUUACAAGACCAUAGAUTT against Clec2g -0.75
GGGAUUGUGAAUUUCAUGUTT against Gca 1.3
GAACAUCAUCUCACACUCATT against Olfr874 -0.000467
GGGUAAAAGGCUUUUUUGUTT against St8sia6 -0.699
GGUGACACAGGAGAAGAAGTT against Colec10 -0.00926
GGGAGAUAUGCAAUGAAUATT against Creb5 -1.34
GGAUGCCUUGAAGAAAUUATT against Olfr1044 1.34
GGCCGAGAAGAUCAAAGCATT against Mrpl12 -0.116
GCUCAGAAGUCCAAGAUACTT against Casp12 -1.86
GGCCACUUGUCUCAUUGUGTT against Xlr4c -1.93
CGUAAGAUCAACGAGAGAUTT against Ncaph2 -0.756
GGCUCAAAAGUCUUGGGACTT against Hells 0.31
CCACCUUAACUGUUGCUUUTT against Mmp2 0.691
GGAAUGCAAUGACAAAUGATT against Kank3 0.198
GGUGGUCUUUUCCCAGCAGTT against Msrb3 0.793
GGAGAUGAAGUGGACAGACTT against Anapc13 1.02
GAACCCUCAUGAGGGUUACTT against C1ql1 0.177
GUCUGAACUUCUUAGCAUCTT against Uchl4 0.788
GGUUGUUCAUGAGCCGAACTT against Rpl18 -0.0641
GGCGAAGUGGUUAAAAGUGTT against Ifnar1 -0.141
GGCCACCUUCUUUGAGGUATT against Snai1 1.11
GGUAAAGAUCCAGUGCCGCTT against Tbc1d10c -1.02
CCUUGAGAAAGCUCCAGUUTT against Cldn9 0.0773
GCAAAGACGAAAUGCCGAGTT against Ttc32 -0.23
GGUGACCAGCAAGUCAUGCTT against Chrdl1 -0.663
GGUUUCGUCUUGAUAUCUATT against Trpc1 -0.417
GCUCGGCUUUAGAGACCUATT against Cox19 0.379
GGCAUUAACCUGAGAUGAUTT against Sprr2i -1.42
GGCUAAUGCUCCUUCAUGUTT against Myo18a -0.439
GGAGAGUAUCAGCAAUGAATT against Impg2 1.02
CAGCUGAGAUUGAUGGCCATT against Olfr313 -0.6
GGACAAGGCCAAGCUAUAATT against Cntnap2 -1.47
GCUCUUCUCAAGUAUGACGTT against Chrna6 0.717
GGUACAUUUUAUACUGGAGTT against Zfp277 0.163
GGAUCUGACAGCUCAUUUUTT against Casp7 1.01
GGGUGUACAGGAUUUCCACTT against Nfyc 0.0255
GCUUUCACUAAUCAGUACATT against Setd5 -0.0813
GGACUUUGAGGAGAAGGAUTT against Rabep2 -1.34
GGAGCUUUUUAUGUUUUAGTT against Fam177a 1.93
CGACCUGUGGGAAGAUAUUTT against Apoa5 -0.992
GGCAAUGUCUUCUCCAAUATT against Dedd -0.652
GGUUGGCUUGGAAAUGGGATT against Nanos2 1.7
GGAGCAAUUAAAGGUGUCATT against Fpr-rs3 -0.159
GCAACUGAGGCUUUCUUUGTT against Copg1 -1.53
GGUGUCUUAUGAGCAAUAUTT against Pdcd6 -1.12
GCUAUUGGAGAUAUAAUGGTT against Ace 1.58
GGUGCUGUGUGAGCUUUCATT against Zfp85os -1.47
GACGAUCAAGAUAUGAUGGTT against Olfr196 0.259
GGAAAAAAGAGAGGUCAGATT against Meox1 -1.02
GGGCUGAAGUGAAAACAGCTT against Mmp8 -0.523
CCUAGAUGACACUUGGGUGTT against Nup35 -1.4
CCACUUAUAACUCAUAGUUTT against Ugt2b34 0.0725
GCAGUUAUGUUAUAGCUGCTT against Ctu2 0.0152
GGCUUUGAAACAUAAGAACTT against Zfp472 -0.553
GGCACAUGAUCCUUAAUUUTT against Pfkfb3 0.0397
GGCAAUGUCUUUAAAAUACTT against Txndc8 -0.724
GGAAUUAUGAUGUAGACAGTT against Garre1 0.662

z-score, active:
CCUGCUCAACGGAGACCAUTT against Hmx3 3.47
GGUUAUAGGAAGGAAUUGCTT against Krt90 2.58
CCUAACCACUACCUUAUACTT against H2-DMa 2.43
GGACGAUUCUUUUCUCCAGTT against Surf1 -2.07
GGCAGAGACCUCAAAACCATT against Selplg -2.33
GGCAGUGGUUAAAGGUUCCTT against Lrp6 2.27
GGAUACCAUCAUUGAUGUCTT against Dmap1 -2.29
GCACCGAGUGGAAUAAUCATT against Lrp12 3.44
CGUGCCAUAAUACACUAUCTT against Gng5 2.79
GGAGCGAGGAAUCAAUGUUTT against Prss8 2.86
GGCCCAUGAUCCAUUUUGGTT against Prnp -2.07
GGAAAUAUCUCUGGUAAUATT against Reln -2.17
GCGGCUUUACAAGGAUGACTT against Elob 2
GGAAGUGCUGAAGGUGUACTT against Spire2 2.38
GGAAGAUCAGCCAUACUAGTT against Klrb1f 2.12
GGAUGAAGGCCAUUCAAACTT against Hnrnpd 2.04
GGUGACACACUAGUAGACUTT against Sclt1 3.47
GGUCAACGUAAAUUGUUCATT against Plppr5 2.94
GCACGAUGUCUCAGCUCUATT against Nipal3 -2.89
GGAGCUGAGCAGUGAUGAATT against Snx29 -2.08
